# Source: PubChem
# Most compounds without a hit are left out; they make up all but 3.4% or so of the library.
# TEAD-YAP inh = TEAD-YAP interaction inhibition, primary screen, TEAD-YAP interaction inhibitor project, luminescence, HEK-TIYL cells | TEAD-Gal4/YAP UAS-luciferase luminescence | inhibition, % at 9.12 µM | actives 1.4% (n = 640,000); in the data active means inhibition above about 32%;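 further: 0% = median of test compound wells and 100% = reference inhibitor wells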
# GPR151 ag = activators of human GPR151, primary screen, cell-based, PathHunter beta-arrestin, luminescence; PathHunter beta-arrestin GPR151 cells; activation, % at 11.2 µM; actives 1% (n = 650,000); in the data active means activation above about 4.9%;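 further: 0% = median of compound wells and 100% = cells with positive control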
# Target sequence (Q8TDV0 whole entry, looked up): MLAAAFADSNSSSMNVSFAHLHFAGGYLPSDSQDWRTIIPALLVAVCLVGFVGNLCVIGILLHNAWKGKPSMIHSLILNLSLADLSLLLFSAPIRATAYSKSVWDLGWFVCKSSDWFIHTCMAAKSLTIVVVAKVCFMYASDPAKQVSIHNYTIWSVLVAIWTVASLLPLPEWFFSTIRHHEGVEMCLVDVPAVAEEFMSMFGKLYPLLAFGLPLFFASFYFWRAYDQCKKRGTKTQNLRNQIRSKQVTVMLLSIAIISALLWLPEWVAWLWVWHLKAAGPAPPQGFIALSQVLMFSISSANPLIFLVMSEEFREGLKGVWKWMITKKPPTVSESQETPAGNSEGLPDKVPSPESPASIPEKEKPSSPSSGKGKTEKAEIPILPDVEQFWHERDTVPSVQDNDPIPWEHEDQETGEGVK
# MITF inh = MITF inhibitors, primary screen, biochemical, AlphaScreen, human. Microphthalmia-associated transcription factor (Homo sapiens), O75030. AlphaScreen MITF homodimerization, bead proximity signal. inhibition, % at 2.6 µM. actives 0.91% (n = 650,000). AID 1259374, 2018; in the data active means inhibition above about 50%;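 further: 0% = vehicle wells with protein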
# FBW7 activator = FBW7 E3 ligase activators, primary screen, biochemical, AlphaScreen, human | F-box/WD repeat-containing protein 7 (Homo sapiens), Q969H0 | AlphaScreen FBW7–phospho-cyclin E peptide binding, activator screen | normalized activity (activation), % at 26.1 µM | actives 0.13% (n = 650,000); in the data active means normalized activity above about 1.9%;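 further: purified mutant Fbw7 with reduced substrate affinity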
# GPR151 confirm = GPR151 activators, triplicate retest, confirmation, cell-based, PathHunter beta-arrestin, luminescence; shares compounds with GPR151 ag; GPR151 PathHunter beta-arrestin cells, 90 min; % of EA-reagent control over plate median; activation, % at 11.2 µM; 6,700 tested, under 10 active;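 active means mean percent activation across replicates above the confirmation screen cutoff of 4.91%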
# GPR119 ag = GPR119 activators in beta-arrestin cells, counter-screen for GPR151 activator project, cell-based, PathHunter beta-arrestin, luminescence, triplicate. actives 0.3% (n = 6,700). 90 min; 0 = compound-well median, 100 = enzyme-acceptor control. shares compounds with GPR151 ag. AID 1508611, 2020. activation, % at 11.2 µM;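 active means mean percent activation in the counterscreen above 29.09%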;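 further: counterscreen on off-target GPR119 to flag nonselective hits from the GPR151 activator screen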
# Active calls of the source: *; . = no result shown; ! = a repeat was not active.
SMILES,TEAD-YAP inh,GPR151 ag,MITF inh,FBW7 activator,GPR151 confirm,GPR119 ag
Cc1cccc(Cn2cc(SCC(=O)Nc3cc(C)on3)c3ccccc32)c1,1.8,0.8,0.3,0.1,.,.
CCOC(=O)c1c(NC(=O)c2cc(=O)c3ccccc3o2)sc2c1CCN(C(C)=O)C2,1.4,6.0*,-10.5,-0.1,0.4,1.9
CN1CCN(C(=O)NCc2ccccc2)CC1,0.3,0.7,-14.3,-0.4,.,.
COc1ccc(NC(=O)CN2C(=O)C(c3ccccc3)Oc3cccnc32)cc1OC (centres undefined),-2.8,6.3*,-3.5,0.2,0.4,-0.1
COC(=O)C(NC(=O)c1ccc(Cl)cc1)(Nc1nc(C2CC2)cs1)C(F)(F)F (centres undefined),-3.8,5.2*,13.9,0.7,0.0,-5.8
COc1ccc(-n2nc3cc(C)c(NC(=O)c4cccs4)cc3n2)cc1,-51.8,5.1*,-7.7,0.4,0.3,10.5
COc1cc(/C=N/N=C2\NC(=O)C(CC(=O)O)S2)ccc1OCC(=O)O (centres undefined),1.1,0.4,9.5,-0.2,.,.
C=CCS/C(=C(/C#N)C(N)=O)c1cc2c([nH]1)CCCC2,-1.6,8.6*,6.1,-0.2,0.1,5.3
C/C(=N\NC(=O)c1ccc(N2CCCC2=O)cc1)c1ccccn1,-1.3,9.1*,-14.1,-0.2,0.6,9.1
O=C1NC(=S)NC(=O)C1=Cc1ccc(-c2ccc(N3CCCCC3)c([N+](=O)[O-])c2)o1,-51.3,12.0*,34.2,-0.1,-0.2,0.4
CC(C)CN1C(=O)C(NC(=O)C2CCCCC2)(C(F)(F)F)C2=C1CC(C)(C)CC2=O (centres undefined),7.8,1.7,-3.1,0.1,.,.
O=C1OC(c2cccc(Cl)c2)=N/C1=C\c1ccccc1Br,8.2,0.1,5.5,-0.1,.,.
Cn1c(SCC(N)=O)nnc1-c1ccc2c(c1)OCO2,7.9,9.6*,-2.0,-0.1,0.8,8.7
O=C(/C=C/c1ccc(OCc2ccccc2)cc1)NCc1ccco1,13.7,8.0*,3.0,-0.1,0.2,0.4
N#Cc1ccc(NC(=O)c2ccc(I)cc2)cc1,-45.3,-0.1,1.5,-0.1,.,.
CN(C)S(=O)(=O)c1ccc(NC(=O)/C=C/c2ccco2)cc1,-22.9,8.3*,7.4,0.2,0.9,3.8
CC(=O)C1=C(C)NC(SCC(=O)O)=C(C#N)C1c1ccccc1 (centres undefined),-7.8,0.3,13.6,0.0,.,.
Cc1ccc(C(=O)N[C@H]2C[C@H]3C(=O)N[C@H](C)C(=O)N3C2)cc1,2.1,5.9*,1.6,-0.1,1.2,15.8
COc1cc(/C=N/NC(=O)c2ccc(N(C)S(=O)(=O)c3ccccc3)cc2)ccc1O,-8.6,9.3*,5.3,-0.1,0.6,-2.9
Cc1ccc(-c2cc(C(=O)Nc3cccnc3)c3cc(Br)ccc3n2)o1,-2.2,6.5*,-5.2,-0.1,-0.9,-11.2
CCOC(=O)CSc1nc2sc3c(c2c(=O)n1Cc1ccccc1)CCc1ccccc1-3,-3.1,0.5,7.9,0.0,.,.
C/C=C/C(=O)N(CC)c1ccccc1C,-0.3,6.1*!,8.0,0.1,1.8,9.7
CCOc1ccccc1N(C)S(=O)(=O)c1ccc2[nH]cc(C(=O)N(CC)CC)c(=O)c2c1,6.4,5.9*,-9.3,-0.1,-0.1,7.9
O=C(Nc1ccc(Cl)cc1)c1cnn2cc(Br)cnc12,-14.6,7.3*,-8.1,0.1,-0.4,-10.3
COc1ccc(S(=O)(=O)N(CC(=O)Nc2ccc(C(C)C)cc2)c2ccc(C)cc2)cc1,-4.2,0.8,-5.3,-0.1,.,.
CCOC(=O)Cc1c(C)nc2c(-c3ccccc3)c[nH]n2c1=O,7.9,7.5*,4.5,-0.3,-0.9,-8.8
O=C1CN(Cc2ccccc2)CC(=O)N1,5.8,2.1,8.5,0.0,.,.
